Assay results reported in PubChem BioAssay AID1159580 (chemical genetic matrix, 2015).
Among all 5,500 compounds or so, about 2,000 (36%) were called active. Another 18% or so got no clear call; they are omitted. Rule as the data show it: active = normalized growth mostly below about 0.91 (no sharp cut-off); inconclusive = no clear call, values can overlap the other calls; inactive = mostly above about 0.92. This is one part of the list.

Assay: chemical genetic growth profiling, strain panel (AID 1159580);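 also: tested at 20 µM; growth read once vehicle control cultures reached saturation at 30 °C; 1 = growth at the plate median or of vehicle wells; lower values mean less growth of the strain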
Settings: S. cerevisiae deletion strains, growth OD

Measured: normalized growth

CCN1CCC[C@H]1CNC(=O)c1c(O)c(Cl)cc(Cl)c1OC
inactive: locus YAL040C, strain CLN3, hits give low values 1.01 | locus YCL061C, strain MRC1 (second series), hits give low values 1 | locus YDR363W, strain ESC2, hits give low values 1.03 | locus YER002W, strain NOP16, hits give low values 0.998 | locus YGR229C, strain SMI1, hits give low values 1.02 | locus YMR263W, strain SAP30, hits give low values 1.01 | locus YMR307W, strain GAS1, hits give low values 1 | locus YNL128W, strain TEP1, hits give low values 1.03 | locus YNL175C, strain NOP13, hits give low values 1.01 | locus YNL197C, strain WHI3, hits give low values 1.01 | locus YNL224C, strain SQS1, hits give low values 1.03 | locus YNL322C, strain KRE1, hits give low values 1.02 | locus YOR083W, strain WHI5 (second series), hits give low values 1.02 | locus YPL241C, strain CIN2, hits give low values 0.996
